For assay [1], the target named is Glutathione peroxidase 1 (Homo sapiens) (UniProt P07203). Description: Primary qHTS Assay for Inhibitors of Recombinant Selenoprotein Glutathione Peroxidase 1 (GPX1) (AID 1845191). Also: nearly all actives have a fitted effect of over 65% in size. As to activity, negative = inhibition: % is scaled to controls: 0 for no effect and ±100 for the full control effect. The method in brief: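 NADPH consumption tracked by fluorescence at 340/450 nm between t=0 and t=15 min, room temperature. Final mix: 10 nM GPX1, 100 nM glutathione reductase, 1 mM GSH, 0.5 mM NADPH, 0.5 mM cumene hydroperoxide, 0.01% BSA; 30 min compound–enzyme preincubation.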
Sequence of Glutathione peroxidase 1 (Homo sapiens) (P07203 whole entry, looked up): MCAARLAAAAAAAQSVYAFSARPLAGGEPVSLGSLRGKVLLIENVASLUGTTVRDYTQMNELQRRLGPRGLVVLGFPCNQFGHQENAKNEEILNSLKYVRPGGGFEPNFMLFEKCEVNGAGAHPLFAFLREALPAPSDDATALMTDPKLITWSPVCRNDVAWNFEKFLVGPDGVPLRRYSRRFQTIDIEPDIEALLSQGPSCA
(In qHTS, concentration-response curves come from the screen itself.)

For assay [2], the target named is Luciferin 4-monooxygenase (Photinus pyralis) (UniProt P08659). Description: Primary firefly luciferase (FLuc) qHTS assay for identification of artifact compounds. (AID 1845220). Also: nearly all actives have a fitted effect of over 60% in size.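 As to activity change, negative = inhibition: series mostly up to about 54 µM; plate controls were DMSO vehicle for no effect and no enzyme for full effect.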 The method, boiled down: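 Compounds sat 15 min at room temperature with 10 uM luciferin and 10 uM ATP (pH 7.6 Tris acetate). Firefly luciferase (10 nM final) was then added, and luminescence was read 5 min later. Data normalized to no-enzyme and DMSO controls were Hill-fitted.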

The nature of assay [3]: Primary fluorescence-based thiol-reactive (MSTI) qHTS assay for identification of artifact compounds. (AID 1845221). Also: nearly all actives have a fitted effect of over 65% in size. Also: potency is read from the fitted curve at half-maximal effect.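 As to activity change, negative = thiol reactive: series mostly up to about 54 µM; thiol-reactive compounds lower the probe fluorescence signal.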 The method, boiled down:
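Thiol-reactive compounds detected by quenching of 4 uM MSTI fluorescence (525/598 nm) after 1 h room-temperature dark incubation in PBS pH 7.4, 2% DMSO. qHTS titration; percent inhibition Hill-fitted against Acetyl-MSTI/MSTI controls.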

The test system of assay [4] is Nanoluciferase (engineered Oplophorus gracilirostris luciferase). Description: Primary Nanoluciferase (NLuc) qHTS assay for identification of artifact compounds. (AID 1845222). Also: potency is read from the fitted curve at half-maximal effect.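 As to activity, negative = inhibition: series mostly up to about 54 µM; 0% = DMSO and -100% = no enzyme.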 The method, boiled down:
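Luminescence from secreted NLuc (filtered, 1:55-diluted S16 cell medium) read 5 min after Nano-Glo substrate; compounds preincubated 15 min, RT. Hill fits of inhibition normalized to DMSO and no-enzyme.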

The nature of assay [5]: Primary redox qHTS assay for identification of artifact compounds. (AID 1845223).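 Also: 0% = DMSO and 100% = reference compound.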 The method in brief: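 Redox-cycling detection via DTT (250 uM final) oxidation coupled to Amplex Red (25 uM)/HRP (250 mU/mL) in HBSS. 15 min preincubation plus 30 min after DTT, room temperature. Ex/Em 525/598 nm; 4-parameter Hill fit against DMSO and 10 uM DA3003.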
In assay [6] the target is Phospholipid hydroperoxide glutathione peroxidase GPX4 (Homo sapiens) (UniProt P36969). Kind of assay: Primary qHTS Assay for Inhibitors of Recombinant Selenoprotein Glutathione Peroxidase 4 (GPX4) (AID 1845192). Also: nearly all actives have a fitted effect of over 65% in size. As to activity change, negative = inhibition: series mostly up to about 50 µM; % is scaled to controls: 0 for no effect and ±100 for the full control effect. The method, boiled down:
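NADPH consumption followed by fluorescence at 340/450 nm, t=0 and after 15 min at room temperature. Reaction started with cumene hydroperoxide (0.5 mM final) after 30 min compound–GPX4 preincubation; final 200 nM GPX4, 100 nM GR, 1 mM GSH, 0.5 mM NADPH.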

Unmarked numbers belong to inactive results. Inconclusive results are not listed. Activity calls are given as the source filed them. Calls follow the shape of the dose curve; as a rule, active = well fitted curve in the direction sought with a large enough effect; inconclusive = small, poorly fitted or top-dose-only effect, or another doubt; inactive = no such curve, though single readings can be large; an effect the other way counts as inactive or inconclusive.

Sequence of Phospholipid hydroperoxide glutathione peroxidase GPX4 (Homo sapiens) (P36969 whole entry, looked up): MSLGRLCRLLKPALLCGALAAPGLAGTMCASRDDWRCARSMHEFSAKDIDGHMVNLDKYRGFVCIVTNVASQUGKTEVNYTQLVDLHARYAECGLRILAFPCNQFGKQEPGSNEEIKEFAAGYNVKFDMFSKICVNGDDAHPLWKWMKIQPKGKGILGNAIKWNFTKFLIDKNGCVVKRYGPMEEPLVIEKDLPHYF

`O=C(c1c2ccccc2cc2ccccc12)N1CCC(N2CCC[C@@H](C(=O)N3CCOCC3)C2)CC1`: the Potency result in assay [1], in assay [2], in assay [3], in assay [4] and in assay [5] was “inactive” each time.
Consider `C[C@H]1CC(=O)C2=C(C1)C(O)C(O)[C@@]1(O)[C@H]2C(=O)c2cccc(O)c2[C@@H]1O` (stereo not given in full), for which the Potency entry in assay [1], in assay [2], in assay [4] and in assay [5] was “inactive” in each case.
Regarding `CC(=O)/C=C/C1C(C)CC(O[C@@H]2O[C@H](CO)[C@@H](O)[C@H](O)[C@H]2O)CC1(C)C` (stereo not given in full), the Potency entry in assay [1], in assay [2], in assay [4] and in assay [5] was “inactive” throughout. Moreover, in assay [3], the Potency is 14.7 µM (active).
Consider `C[C@H]1CC[C@@]2(OC1)O[C@H]1CC3C4CC[C@H]5C[C@@H](O)CC[C@]5(C)C4CC(=O)[C@]3(C)[C@H]1[C@@H]2C` (stereo not given in full), for which the Potency entry in assay [1], in assay [2], in assay [3], in assay [4] and in assay [5] was “inactive” in each case.
Turning to `CC(=O)OC12CC(C)C(OC(=O)c3ccccc3)C1/C=C(/C)C(OC(=O)c1ccccc1)CC(=O)C(C)(C)/C=C/C(C)C2=O` (stereo not given), the Potency result in assay [6], in assay [2], in assay [3], in assay [4] and in assay [5] was “inactive” throughout.
For `Cc1cc(C)c2nc(-c3ccccn3)cc(C(=O)Nc3ccc(S(=O)(=O)Nc4onc(C)c4C)cc3)c2c1`, the Potency result in assay [1], in assay [4] and in assay [5] was “inactive” throughout.
As for `O=C(COCC(=O)N1CCN(C(c2ccccc2)c2ccccc2)CC1)Nc1ccc(Cl)cc1C(=O)O`, the Potency entry in assay [1], in assay [3], in assay [4] and in assay [5] was “inactive” throughout.
Regarding `CC(C)C[C@H](NC(=O)[C@@H]1O[C@H]1C(=O)O)C(=O)NCCCCN=C(N)N`, the Potency entry in assay [6], in assay [2], in assay [3], in assay [4] and in assay [5] was “inactive” each time.
Take `COc1ccnc2[nH]cc(C(=O)C(=O)N3CCN(C(=O)c4ccccc4)CC3C)c12` (stereo not given): the Potency entry in assay [6], in assay [2], in assay [3], in assay [4] and in assay [5] was “inactive” in each case.
As for `C[C@@]1(C(=O)O)CCC[C@@]2(C)C3=CC[C@H]4C[C@@]3(CC[C@H]12)CC4(O)CO` (stereo not given in full), the Potency result in assay [6], in assay [2], in assay [3], in assay [4] and in assay [5] was “inactive” each time.
Take `CCCCS(=O)(=O)NC(Cc1ccc(OCCCCC2CCNCC2)cc1)C(=O)O` (stereo not given): the Potency result in assay [6], in assay [2], in assay [3], in assay [4] and in assay [5] was “inactive” in each case.
Consider `Cc1sc(C)c(C(=O)NC2(c3ccc(C(=O)O)cc3)CC2)c1Cc1ccc(C(F)(F)F)cc1`, for which the Potency entry in assay [6], in assay [2] and in assay [3] was “inactive” in each case. Further, in assay [4], the Potency was 4.78 µM (active).
Take `COc1ccc(/C=C/C(=O)N2CCCC2)cc1`: the Potency result in assay [6], in assay [2], in assay [3], in assay [4] and in assay [5] was “inactive” throughout.
As for `CSC(=O)OCC1=C[C@@H]2OC(=O)C3=CO[C@@H](O[C@@H]4O[C@H](CO)[C@@H](O)[C@H](O)[C@H]4O)[C@H]1[C@@H]32`, the Potency result in assay [6], in assay [2], in assay [4] and in assay [5] was “inactive” in each case. In addition, the Potency in assay [3] was 6.53 µM (active).
With `C=C(COC(=O)CC(C)C)C1Cc2cc(C(C)=O)ccc2O1` (stereo not given), the Potency entry in assay [6], in assay [2], in assay [3] and in assay [4] was “inactive” in each case.
With `CCOC(=O)C(CCc1ccccc1)NC1CCCN2CCCC(C(=O)O)N2C1=O` (stereo not given), the Potency entry in assay [6], in assay [2], in assay [3] and in assay [4] was “inactive” throughout.
Take `Cc1ccccc1N1CCN(S(=O)(=O)C[C@]23CC[C@H](C[C@@H]2NC(=O)[C@@H](N)CCS(C)(=O)=O)C3(C)C)CC1`: the Potency entry in assay [6], in assay [2], in assay [3], in assay [4] and in assay [5] was “inactive” throughout.
`CC(=O)OC1C(CO)OC(O[C@H]2[C@H](OC(=O)[C@]34CCC(C)(C)C[C@H]3C3=CCC5[C@@]6(C)CC[C@H](O[C@@H]7O[C@H](C(=O)O)[C@@H](O)[C@H](O[C@@H]8OC[C@@H](O)[C@H](O)[C@H]8O)[C@H]7O[C@@H]7O[C@H](CO)[C@H](O)[C@H](O)[C@H]7O)[C@@](C)(C=O)C6CC[C@@]5(C)[C@]3(C)C[C@H]4O)O[C@H](C)[C@H](OC3OC(C)C(OC4OCC(O)C(O)C4O)C(O)C3O)[C@@H]2O)C(O)C1O` (stereo not given in full): the Potency entry in assay [6] is “inactive”. Moreover, the activity change, negative = inhibition in assay [2] is 2.42% [at 11.6 µM]. Moreover, the activity change, negative = thiol reactive in assay [3] is 290% [at 11.5 µM]. In addition, the activity, negative = inhibition in assay [4] is 1.69% [at 11.6 µM]. Further, the redox activity (% of DA3003) in assay [5] was 3.62% [at 11.5 µM].
Turning to `CCc1nnc(NS(=O)(=O)c2ccc(NC(=S)NC(=O)/C=C/c3ccc(F)cc3)cc2)s1`, the Potency result in assay [6], in assay [2], in assay [3] and in assay [4] was “inactive” in each case.
On to `COC(=O)C1=CO[C@@H](O[C@@H]2O[C@H](CO[C@@H]3O[C@H](CO)[C@@H](O)[C@H](O)[C@H]3O)[C@@H](O)[C@H](O)[C@H]2O)[C@@H]2C(CO)=CC[C@H]12`, for which the Potency result in assay [6], in assay [2], in assay [3], in assay [4] and in assay [5] was “inactive” in each case.
With `COC(O)(CC(C)C)C1Oc2cc(C)[nH]c(=O)c2O1` (stereo not given), the Potency entry in assay [6], in assay [2], in assay [3], in assay [4] and in assay [5] was “inactive” each time.
Take `O=C(CCCCC1CCCCC1)N1CCC(c2cnc[nH]2)CC1`: the Potency result in assay [6], in assay [2], in assay [3], in assay [4] and in assay [5] was “inactive” throughout.
Take `CCOC(=O)C(CCc1ccccc1)NC(C)C(=O)N1Cc2ccccc2CC1C(=O)O` (stereo not given): the Potency result in assay [6], in assay [2], in assay [3] and in assay [4] was “inactive” in each case.
As for `CC(=O)OC1CC2C(C)(C)C(=O)C=CC2(C)C2CC(=O)C3=C(CCC3C3=CC(O)OC3=O)C12C` (stereo not given), the Potency entry in assay [6], in assay [2], in assay [3] and in assay [4] was “inactive” each time.

Values taken from PubChem BioAssay (NCATS).
